12-LOX inh = blocks human arachidonate 12S-lipoxygenase; P18054; purified 12hLO, xylenol orange hydroperoxide absorbance; Potency, µM (titrated, usually from 108 µM), without a hit: at the top dose activity change, negative = inhibition, usual class: inhibitors; 580,000 compounds, 1.1% hits; AID 1671190
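Purified human 12hLO (150 nM final) in 25 mM Hepes, 0.01% Triton X-100, pH 7.0 was preincubated 15 min at room temperature with compound. Then 40 uM arachidonic acid was added, 30 min. Hydroperoxide was read by Fe-XO absorbance ratio 573/405 nm.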
VDR inhibitor = blocks the human vitamin D receptor; P11473; VDR-SRC2-3 peptide fluorescence polarization, 2 h; Potency, µM, for the others: max response, negative = inhibition, usual class: inhibitors; 400,000 compounds, 0.93% hits; AID 504847
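Two reagent solutions held at 4 deg C in the dark were dispensed, compounds pinned at 23 nl, and the mixture incubated 2 h at room temperature. Read-out: fluorescence polarization of VDR–SRC2-3 peptide binding.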
PLK1 PBD block = blocks phosphopeptide binding to human PLK1 polo-box domain | P53350 | Plk1 PBD binding of FITC phosphopeptide, fluorescence polarization | Potency, µM, inactives show max response, negative = inhibition, most hits filed as inhibitors | 360,000 compounds, 2.8% hits; note: series mostly up to about 57 µM; nearly all actives have a fitted effect of over 65% in size
Target sequence (P53350 whole entry, looked up, the tested form may be a part): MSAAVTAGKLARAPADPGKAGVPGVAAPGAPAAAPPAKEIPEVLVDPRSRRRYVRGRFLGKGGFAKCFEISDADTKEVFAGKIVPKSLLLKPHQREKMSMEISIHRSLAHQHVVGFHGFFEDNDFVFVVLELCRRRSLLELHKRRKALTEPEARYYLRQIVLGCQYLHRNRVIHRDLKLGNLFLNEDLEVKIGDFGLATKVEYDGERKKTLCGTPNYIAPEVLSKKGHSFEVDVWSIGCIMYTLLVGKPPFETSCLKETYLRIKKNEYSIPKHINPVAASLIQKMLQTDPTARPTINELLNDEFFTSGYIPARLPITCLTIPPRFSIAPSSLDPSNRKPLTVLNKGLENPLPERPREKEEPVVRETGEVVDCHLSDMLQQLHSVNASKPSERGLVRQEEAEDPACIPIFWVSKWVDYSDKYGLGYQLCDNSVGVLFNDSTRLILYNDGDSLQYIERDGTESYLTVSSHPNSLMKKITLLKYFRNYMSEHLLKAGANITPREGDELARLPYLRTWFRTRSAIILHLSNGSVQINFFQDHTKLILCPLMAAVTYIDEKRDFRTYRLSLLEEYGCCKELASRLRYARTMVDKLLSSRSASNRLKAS
GCN5L2 inh = GCN5L2 (KAT2A) acetyltransferase inhibition | Q92830 | GCN5L2 HAT assay, ThioGlo1 CoA-SH fluorescence | Potency, µM (series often up to 58.9 µM), inactives show top-dose activity change, negative = inhibition, usual class: inhibitors | 390,000 compounds, 0.21% hits
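Compounds, pin-transferred from DMSO stocks, meet 20nM GCN5L2 for 15 min before the reaction begins with H3(1-25) peptide (75uM) and acetyl-CoA (70uM). Thiol-reactive ThioGlo1 reports CoA release over 20 min at room temperature.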
* marks the source's active call; other numbers are inactive results; u = inconclusive; x = not tested or not shown; ! = repeats disagree. This is a sample that favours compounds with a hit; in the whole collection about 3% have one here. Calls come from the whole dose curve; as a rule, active = well fitted curve in the direction sought with a large enough effect; inconclusive = small, poorly fitted or top-dose-only effect, or another doubt; inactive = no such curve, though single readings can be large; an effect the other way counts as inactive or inconclusive. % is set by controls: 0 for no effect and ±100 for the full control effect; potency is the fitted concentration of half-maximal effect.

SMILES	12-LOX inh	VDR inhibitor	PLK1 PBD block	GCN5L2 inh
O=C(Cc1noc(C(=O)NCc2ccncc2)n1)Nc1cccc2ncccc12	8.3%	x	x	x
Cc1nc2sc(C(=O)Nc3ccccc3)c(N)c2c(C)c1[N+](=O)[O-]	-4.6%	-19.5%	26.7µM*	-1.0%
O=C1OC(/C=C/c2ccc(Cl)cc2)=NC/1=C/c1ccco1	39.8µM*	0.7%	-14.0%	-10.3%
O=C(O)c1ccc(N/N=C/c2ccc(-c3ccc(Cl)cc3Cl)o2)cc1	u	-1.2%	23.8µM*	-26.2%
CCc1ccc(CCN2C(=O)c3ccccc3C2=O)nc1	4.2%	-9.5%	-3.2%	-0.5%
CC(CCc1ccccc1)NC(=O)CN1CCc2ccccc2C1 (stereo not drawn)	-16.0%	-16.1%	26.7µM*	-1.7%
O=c1nc(/C=C/c2ccccc2C(F)(F)F)cc(C(F)(F)F)[nH]1	u	31.6µM*	-19.5%	-7.0%
Clc1ccc(CSc2cc(-c3ccccc3)c3ccccc3n2)cc1	-6.2%	x	x	x
Cc1ccn2cc(-c3cccc(NC(=O)c4ccccc4)c3)nc2c1	12.1%	-6.2%	7.0%	-13.8%
COc1ccc(-c2ccc(CCC(=O)O)n2Cc2ccco2)cc1	u	0.3%	-9.1%	19.4%
CN(CCC#N)C(=O)COC(=O)c1c2c(nc3ccccc13)/C(=C\c1ccco1)CC2	-28.1%	14.4%	-16.3%	x
Cc1c(Cc2ccccc2)c(=O)oc2c(O)c(O)ccc12	3.98µM*	6.2%	0.0%	-10.5%
O=C(NC(=S)NCCc1ccc(Cl)cc1)c1ccco1	u	u	29.9µM*	-3.9%
O=C(NCCC1CCCO1)c1cc(-c2ccccc2)nc2ccccc12 (stereo not drawn)	0.2%	x	x	x
COc1ccc(OC)c(NC(=O)CCC[C@@H]2[C@H]3CCCN4CCC[C@@H](CN2C)[C@@H]34)c1	60.2%	x	x	x
C/C(=N\NC(=S)NCc1ccccc1)c1ccccc1	39.8µM*	10.0%	-21.2%	-5.7%
Cc1cc(C)cc(NC(=S)Nc2ccccn2)c1	6.31µM*	-10.3%	-6.3%	-1.6%
O=C(Cc1cccc(Cl)c1)N1CCC(c2nn(-c3ccc(F)cc3)c(=O)[nH]2)CC1	-19.5%	x	x	x
CCOc1cc(C(=S)N2CCCC2)ccc1O	u	u	18.9µM*	-7.2%
Oc1ccc(CNc2cccc(C(F)(F)F)c2)c2cccnc12	x	x	x	-8.3%
CCCc1cc(CN2CCOCC2)c(O)c(CN2CCOCC2)c1O	35.5µM*	22.4µM*	6.7µM*	x
Cc1ccc(NC2(c3nnnn3-c3ccccc3C)CCCCC2)cc1	-21.0%	x	x	x
Cc1ccnc(NC(=O)c2nc(-c3ccccc3)oc2C)c1	1.8%	x	x	x
O=C(Cc1cccs1)N1CCN(c2ncnc3c2nnn3-c2ccc(F)cc2)CC1	-5.8%	x	x	x
CC(C)(C)c1ccc(/C=N/Nc2ccc(S(=O)(=O)Nc3ccccc3)cc2[N+](=O)[O-])cc1	37.5%	x	x	x
SMILES	12-LOX inh	VDR inhibitor	PLK1 PBD block	GCN5L2 inh
N#Cc1cc2c([nH]c1=S)CCCCCC2	15.8µM*	-7.2%	26.7µM*	-1.3%
CC1=C(C(=O)Nc2cc(C)cc(C)c2)C2(CCCCCC2)OC1=O	1.5%	x	x	x
CCCCCSc1nc2c(c(=O)n(C)c(=O)n2C)n1C/C=C/c1ccccc1	1.7%	x	x	x
COc1ccc(C)cc1NC(=O)c1cc(S(=O)(=O)N2CCc3ccccc32)cn1C	75.3%	x	x	x
c1ccc(Nc2cccc3c(Nc4ccccc4)cccc23)cc1	-7.6%	-4.1%	0.7%	-14.0%
CC(C(=O)Nc1ccc(O)cc1C(=O)O)N1C(=O)/C(=C\c2cccs2)SC1=S (stereo not drawn)	31.6µM*	44.7µM*	6.7µM*	-36.6%
CC1(c2ccc(O)cc2)NC(=O)N(c2ccccc2)N1 (stereo not drawn)	u	7.3%	-4.0%	-8.8%
O=C(O)c1ccc(-c2nc(-c3ccc(Cl)c(Cl)c3)cs2)cc1	x	-1.3%	26.7µM*	0.1%
Cc1ccc2c(c1)cc(CN(Cc1cccs1)C(=O)c1ccco1)c1nnnn12	0.0%	u	8.44µM*	-0.7%
COc1ccc(-n2c(=O)c(-c3ccc(Cl)cc3)nc3cnc(N4CCOCC4)nc32)cc1	u	39.8µM*	x	-12.7%
O=C(NC(=S)Nc1ccc(N2CCOCC2)cc1)c1ccc(Cl)cc1	-10.2%	1.5%	1.5%	5.0%
Cc1cc(OCC(=O)NC(C)C)c2c(C)c(C)c(=O)oc2c1	4.2%	x	x	x
Fc1ccc(-c2nc(CN3CCCC3c3cccs3)co2)cc1 (stereo not drawn)	-1.3%	x	x	x
CC(=O)c1cccc(C(=O)N2CCC3(CC2)N=C(c2ccc(C)cc2)NO3)c1	-8.5%	x	x	x
Cc1ccc2c(ccn2CCC(=O)Nc2nnc(C(C)C)s2)c1	-3.3%	x	x	x
CCOC(=O)c1cc(-c2csc(Nc3c(C)cc(C)cc3C)n2)on1	20µM*	10.4%	-0.8%	-7.3%
CCOc1cccc(C(=O)NC(=S)Nc2ccc3c(c2)OCCO3)c1	15.8µM*	u	-14.5%	-5.7%
CCCCNC(=S)NCCN1CCCCC1	u	0.2%	-5.5%	-0.1%
Cc1csc(CNc2ncnc3ccc(-c4ccc5c(c4)OCO5)cc23)c1	u	11.2%	x	-0.4%
COc1ccc(-c2cnc(C(N)=O)c(=O)[nH]2)cc1	6.31µM*	x	-22.0%	x
CC1=CC(C)C(COC(=O)C[N+]2(C)CCOCC2)C(C)C1 (stereo not drawn)	20µM*	x	x	x
C=CCSc1nc(C)c(CCC(C)C)c(=O)[nH]1	0.0%	-25.5%	26.7µM*	-3.1%
CCCCOC(=O)c1nc2ccccc2nc1NCc1ccccc1	1.8%	x	x	x
O=C(CCc1cc(Cl)no1)N(CCS(=O)(=O)N1CCOCC1)Cc1ccccn1	7.94µM*	x	x	x
O=C(O)c1ccc(-c2ncc[nH]2)cc1	-22.1%	44.7µM*	u	1.3%
SMILES	12-LOX inh	VDR inhibitor	PLK1 PBD block	GCN5L2 inh
Cc1ccc(Nc2n[nH]c(=S)s2)c(C)c1	25.1µM*	x	23.8µM*	x
Cc1cc(C)cc(NC(=S)NCCO)c1	14.1µM*	x	x	x
Cc1ccc(N2CC(c3nnc(NC(=O)c4ccc(NC(=O)C(C)C)cc4)s3)CC2=O)cc1Cl (stereo not drawn)	8.8%	x	x	x
CN(C)CCCN(C(=O)c1cccc(C(F)(F)F)c1)c1nc2ccc(F)cc2s1	35.5µM*	x	x	x
O=C1CC(=O)N(Cc2ccco2)C(=S)N1	x	u	21.2µM*	17.8µM*
C=C(C)CCC1(C)NC(=O)N(c2ccccc2)N1 (stereo not drawn)	u	9.6%	-0.5%	-0.3%
CCOc1ccc2c(c1)cc(C(=O)Nc1cccc(F)c1)n2C	-15.2%	x	x	x
CC(=O)c1ccc(NC(=S)Nc2cccc(S(=O)(=O)Nc3c(C)n(C)n(-c4ccccc4)c3=O)c2)cc1	-10.9%	-0.5%	23.8µM*	-7.9%
Cc1c(C)c2cc(Cl)c(OC(C)C(=O)NCCN3CCOCC3)cc2oc1=O (stereo not drawn)	6.9%	u	23.8µM*	-16.8%
CC(C)N1C(=O)C2(CCCC2)C1C(=O)NCCCN1CCc2ccccc2C1 (stereo not drawn)	19.6%	x	x	x

Screening results deposited in PubChem BioAssay by National Center for Advancing Translational Sciences (NCATS).
